{"source": "the supplement of paper PMC12282887", "tested_on": "E. coli BW25113 marRABp lux reporter", "assay": "promoter activity interaction Z-score (Lux/OD deviation from empty-vector control); higher = stronger promoter induction by the compound", "protocol": "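E. coli BW25113 (wild type or ΔmarA/ΔsoxS/Δrob) carrying pTU175 luxCDABE promoter reporters was grown in LB in 384-well plates at 37°C with each of 94 compounds at 4 two-fold concentrations, in biological duplicates. Luminescence and OD600 were read every 30 min for 12 h and integrated as AUC over 8 h (0-8 h WT, 1-9 h mutants). Lux AUC was divided by OD AUC; the interaction score is the residual of a Huber robust fit of each promoter against the empty-vector control, then Z-transformed per promoter.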", "key": {"[1]": {"details": "0.11 µg/ml, genetic background: wild type"}, "[2]": {"details": "0.11 µg/ml, genetic background: ΔmarA"}, "[3]": {"details": "0.11 µg/ml, genetic background: Δrob"}, "[4]": {"details": "0.11 µg/ml, genetic background: ΔsoxS"}}, "note": "± gives the standard deviation of the averaged measurements."}
{"smiles": "C[C@@H](O)[C@H]1C(=O)N2C(C(=O)O)=C(S[C@@H]3CN[C@H](C(=O)N(C)C)C3)[C@H](C)[C@H]12", "note": "[Meropenem]", "values": [{"measurement": "promoter activity interaction Z-score", "setting": "0.011 µg/ml, genetic background: wild type", "result": "-0.451 ± 0.26"}, {"measurement": "promoter activity interaction Z-score", "setting": "0.011 µg/ml, genetic background: ΔmarA", "result": "-0.532 ± 0.041"}, {"measurement": "promoter activity interaction Z-score", "setting": "0.011 µg/ml, genetic background: Δrob", "result": "-0.399 ± 0.031"}, {"measurement": "promoter activity interaction Z-score", "setting": "0.011 µg/ml, genetic background: ΔsoxS", "result": "-0.178 ± 0.1"}, {"measurement": "promoter activity interaction Z-score", "setting": "0.022 µg/ml, genetic background: wild type", "result": "-0.13 ± 0.065"}, {"measurement": "promoter activity interaction Z-score", "setting": "0.022 µg/ml, genetic background: ΔmarA", "result": "-0.4 ± 0.097"}, {"measurement": "promoter activity interaction Z-score", "setting": "0.022 µg/ml, genetic background: Δrob", "result": "-0.114 ± 0.41"}, {"measurement": "promoter activity interaction Z-score", "setting": "0.022 µg/ml, genetic background: ΔsoxS", "result": "0.18 ± 0.22"}, {"measurement": "promoter activity interaction Z-score", "setting": "0.044 µg/ml, genetic background: wild type", "result": 0.785}, {"measurement": "promoter activity interaction Z-score", "setting": "0.044 µg/ml, genetic background: ΔmarA", "result": -0.754}, {"measurement": "promoter activity interaction Z-score", "setting": "0.044 µg/ml, genetic background: Δrob", "result": 1}, {"measurement": "promoter activity interaction Z-score", "setting": "0.044 µg/ml, genetic background: ΔsoxS", "result": -0.0187}]}
{"smiles": "N[C@@H](C(=O)N[C@@H]1C(=O)N2C(C(=O)O)=C(Cl)CS[C@H]12)c1ccccc1", "note": "[Cefaclor]", "values": [{"measurement": "promoter activity interaction Z-score", "setting": "[1]", "result": "-0.22 ± 0.046"}, {"measurement": "promoter activity interaction Z-score", "setting": "[2]", "result": "-0.342 ± 0.017"}, {"measurement": "promoter activity interaction Z-score", "setting": "[3]", "result": "0.00564 ± 0.3"}, {"measurement": "promoter activity interaction Z-score", "setting": "[4]", "result": "0.0816 ± 0.011"}, {"measurement": "promoter activity interaction Z-score", "setting": "0.23 µg/ml, genetic background: wild type", "result": "0.101 ± 0.062"}, {"measurement": "promoter activity interaction Z-score", "setting": "0.23 µg/ml, genetic background: ΔmarA", "result": "-0.215 ± 0.016"}, {"measurement": "promoter activity interaction Z-score", "setting": "0.23 µg/ml, genetic background: Δrob", "result": "-0.0669 ± 0.059"}, {"measurement": "promoter activity interaction Z-score", "setting": "0.23 µg/ml, genetic background: ΔsoxS", "result": "-0.244 ± 0.22"}, {"measurement": "promoter activity interaction Z-score", "setting": "0.46 µg/ml, genetic background: wild type", "result": "-0.245 ± 0.15"}, {"measurement": "promoter activity interaction Z-score", "setting": "0.46 µg/ml, genetic background: ΔmarA", "result": "0.298 ± 0.42"}, {"measurement": "promoter activity interaction Z-score", "setting": "0.46 µg/ml, genetic background: Δrob", "result": "0.0148 ± 0.0067"}, {"measurement": "promoter activity interaction Z-score", "setting": "0.46 µg/ml, genetic background: ΔsoxS", "result": "-0.145 ± 0.23"}]}
{"smiles": "Cc1ncc([N+](=O)[O-])n1CCO", "note": "[Metronidazole]", "values": [{"measurement": "promoter activity interaction Z-score", "setting": "[1]", "result": "0.18 ± 0.22"}, {"measurement": "promoter activity interaction Z-score", "setting": "[2]", "result": "-0.0383 ± 0.16"}, {"measurement": "promoter activity interaction Z-score", "setting": "[3]", "result": "-0.0923 ± 0.23"}, {"measurement": "promoter activity interaction Z-score", "setting": "[4]", "result": "-0.209 ± 0.08"}, {"measurement": "promoter activity interaction Z-score", "setting": "0.21 µg/ml, genetic background: wild type", "result": "0.0869 ± 0.33"}, {"measurement": "promoter activity interaction Z-score", "setting": "0.21 µg/ml, genetic background: ΔmarA", "result": "-0.213 ± 0.16"}, {"measurement": "promoter activity interaction Z-score", "setting": "0.21 µg/ml, genetic background: Δrob", "result": "0.0389 ± 0.047"}, {"measurement": "promoter activity interaction Z-score", "setting": "0.21 µg/ml, genetic background: ΔsoxS", "result": "0.0145 ± 0.012"}, {"measurement": "promoter activity interaction Z-score", "setting": "0.43 µg/ml, genetic background: wild type", "result": "-0.113 ± 0.25"}, {"measurement": "promoter activity interaction Z-score", "setting": "0.43 µg/ml, genetic background: ΔmarA", "result": "0.07 ± 0.011"}, {"measurement": "promoter activity interaction Z-score", "setting": "0.43 µg/ml, genetic background: Δrob", "result": "0.119 ± 0.23"}, {"measurement": "promoter activity interaction Z-score", "setting": "0.43 µg/ml, genetic background: ΔsoxS", "result": "-0.0739 ± 0.18"}, {"measurement": "promoter activity interaction Z-score", "setting": "0.86 µg/ml, genetic background: wild type", "result": "0.0285 ± 0.35"}, {"measurement": "promoter activity interaction Z-score", "setting": "0.86 µg/ml, genetic background: ΔmarA", "result": "0.0853 ± 0.054"}, {"measurement": "promoter activity interaction Z-score", "setting": "0.86 µg/ml, genetic background: Δrob", "result": "0.0343 ± 0.03"}, {"measurement": "promoter activity interaction Z-score", "setting": "0.86 µg/ml, genetic background: ΔsoxS", "result": "-0.0303 ± 0.042"}]}
